# Where “and” joins values, the source holds several entries; their conditions need not be identical. Identical values can stand only once. Records with an inconclusive call do not appear. Where a call stands in place of a potency, no number is given. Some compounds were tested as several samples or in several runs, with calls that do not always agree. Calls of active or inactive are those of the source. Calls come from the whole dose curve.
# Experiment: qHTS assay for small molecule disruptors of the mitochondrial membrane potential - cell viability (AID 720634); note: nearly all actives have a fitted effect of over 20% in size
# Conditions: HepG2 viability, ATP luminescence (CellTiter-Glo), 1 h; series mostly up to 83.2 µM
# Text: U.S. Tox21 Program National Center for Advancing Translational Sciences [NCATS] NIH Chemical Genomics Center [NCGC] U.S. Environmental Protection Agency [EPA] National Institutes of Environmental Health Sciences [NIEHS] National Toxicology Program [NTP] U.S. Food and Drug Administration [FDA] Tox21 Assay Overview: Mitochondrial membrane potential (MMP), one of the parameters for mitochondrial function, is generated by mitochondrial electron transport chain that creates an electrochemical gradient by a series of redox reactions. This gradient drives the synthesis of ATP, a crucial molecule for various cellular processes. Measuring MMP in living cells is commonly used to assess the effect of chemicals on mitochondrial function; decreases in MMP can be detected using lipophilic cationic fluorescent dyes. […] The dye accumulates in the mitochondria of healthy cells as aggregates, with red fluorescence. The mitochondrial potential decreases and the dye could not accumulate in the mitochondria and remains in the cytoplasm in monomers, with green fluorescence. In addition to the mitochondrial potential assay, these cells were also used to test the cytotoxicity by determining the cell viability in the culture based on the quantitation of ATP present. The cytotoxicity was measured in the same assay well of MMP assay.
# Tox21 Assay Protocol Summary: 2,000 HepG2 cells in 5 uL/well were dispensed into black, clear-bottom 1536-well plates using a Multidrop Combi (Thermo Scientific) dispenser. The assay plates were incubated for an overnight at 37 C to allow cells to attach to the wells, followed by the transfer of 23 nL compound or DMSO vehicle by a pin tool (Kalypsys). The plates were incubated for 1 hr at 37 C and 5% CO2, followed by the addition of 5 uL of 2X m-MPI dye into each well using Flying Reagent Dispenser (Aurora Discovery) and then CellTiter-Glo reagent was added at 4 uL/well and incubated 30 min at room temperature. Then luminescence intensity was quantified on a ViewLux CCD-based plate reader.
# Potency is the fitted concentration of half-maximal effect.
row,Compound,Potency
1,CC/C=C\C/C=C\C/C=C\CCCCCCCC(=O)O,inactive
2,Nc1cc([N+](=O)[O-])ccc1C(=O)O,inactive
3,OCCNCCO,inactive
4,Brc1nc2ccccc2s1,inactive
5,Nc1ccc(O)c(N)c1,inactive
6,OC[C@H]1O[C@@H]2O[C@H]3[C@H](O)[C@@H](O)[C@@H](O[C@H]4[C@H](O)[C@@H](O)[C@@H](O[C@H]5[C@H](O)[C@@H](O)[C@@H](O[C@H]6[C@H](O)[C@@H](O)[C@@H](O[C@H]7[C@H](O)[C@@H](O)[C@@H](O[C@H]1[C@H](O)[C@H]2O)O[C@@H]7CO)O[C@@H]6CO)O[C@@H]5CO)O[C@@H]4CO)O[C@@H]3CO,inactive
7,O=C(O)c1ccc(O)cc1,inactive
8,c1ccc2c(c1)ccc1ncccc12,inactive
9,NCCN,inactive
10,CC(=O)Nc1ccc2c(c1)Cc1cc(NC(C)=O)ccc1-2,inactive
11,C=C[C@@]1(C)CC(=O)[C@]2(O)[C@@]3(C)[C@@H](O)CCC(C)(C)[C@@H]3[C@H](O)[C@H](OC(C)=O)[C@@]2(C)O1,inactive
12,C=CCCCCCCCCCC,inactive
13,CC[C@]12CCCN3CCc4c(n(c5ccccc45)[C@@](O)(C(=O)OC)C1)[C@@H]32,inactive
14,CN(C)C,inactive
15,O=Cc1ccccc1C=O,inactive and 61.1 µM (active)
16,CC(C)[C@@H]1CC[C@@H](C)CC1=O,inactive
17,CCC(=O)O[C@H]1[C@H](O[C@@H]2[C@@H](C)[C@H](O[C@H]3C[C@@](C)(OC)[C@@H](O)[C@H](C)O3)[C@@H](C)C(=O)O[C@H](CC)[C@@](C)(O)[C@H](O)[C@@H](C)C(=O)[C@H](C)C[C@@]2(C)O)O[C@H](C)C[C@@H]1N(C)C,inactive
18,CC(C)(C)c1cccc(C(C)(C)C)c1O,inactive
19,CCC(Cc1c(I)cc(I)c(N)c1I)C(=O)O (stereo not given),inactive
20,CCc1cccc2c3c([nH]c12)C(CC)(CC(=O)O)OCC3 (stereo not given),inactive

row,Compound,Potency
1,CCCCCCOCCOCCO,inactive
2,Cc1cccc(Nc2ccccc2C(=O)O)c1C,inactive
3,CC(C)[N+](C)(CCOC(=O)C1c2ccccc2Oc2ccccc21)C(C)C,inactive
4,FC(F)(F)C(Cl)Br (stereo not given),inactive
5,CC(=O)Oc1c(C)c(C)c2c(c1C)CC[C@@](C)(CCC[C@H](C)CCC[C@H](C)CCCC(C)C)O2,inactive
6,Cc1ccc(N)c([N+](=O)[O-])c1,inactive
7,CC1(C)C(C=C(Cl)Cl)C1C(=O)OCc1cccc(Oc2ccccc2)c1 (stereo not given),inactive
8,CCCCCCCCCCC(CO)CCCCCCCC (stereo not given),inactive
9,NCCS(=O)(=O)O,inactive
10,COc1ccc(-c2coc3cc(O)cc(O)c3c2=O)cc1,4.9 µM (active) and 13.7 µM (active)
11,CCCCCCCCCCCCO,inactive
12,c1ccc2c(c1)ccc1cc3c(ccc4ccccc43)cc12,inactive
13,NCCOCCO,inactive
14,CN1CCOCC1,inactive
15,COC(=O)C(C)Oc1ccc(Oc2ncc(C(F)(F)F)cc2Cl)cc1 (stereo not given),inactive
16,O=C1OC2(c3ccccc31)c1cc(I)c(O)c(I)c1Oc1c2cc(I)c(O)c1I,inactive
17,C=CCOC(=O)C(=C)C,inactive
18,O=C(CCCN1CCC(O)(c2ccc(Cl)cc2)CC1)c1ccc(F)cc1,inactive
19,C=C[Si](OCCOC)(OCCOC)OCCOC,inactive
20,O=C(O)COCCN1CCN(C(c2ccccc2)c2ccc(Cl)cc2)CC1 (stereo not given),inactive

# From PubChem BioAssay (Tox21)
